This is a sample that favours compounds with a hit; in the whole collection about 12% have one here.
HP1b chromo inh: inhibitors of HP1-beta chromodomain binding to methylated histone tails; AlphaScreen HP1-beta / biotin-H3K9me3 peptide binding; AID 540317; 0.56% of 390,000 active; P83916; Potency, µM (top dose mostly 114 µM), inactives show top-dose activity change, negative = inhibition, usual class: inhibitors; note: potency is the fitted concentration of half-maximal effect; nearly all actives have a fitted effect of over 70% in size
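AlphaScreen: HP1-beta (50 nM) preformed 30 min with biotin-H3(1-18)K9me3 peptide (50 nM) in PBS pH 7.4, 0.01% Tween-20. Compound added for 30 min at RT, then streptavidin donor/nickel chelate acceptor beads (10 ug/mL) for 30 min.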
PLK1 PBD inh: inhibitors of human PLK1 polo-box domain binding; Potency, µM, for the others: max response, negative = inhibition, usual class: inhibitors; Plk1 PBD binding of FITC phosphopeptide, fluorescence polarization; AID 720504; P53350; 2.8% of 360,000 active; note: potency is the fitted concentration of half-maximal effect; series mostly up to about 57 µM; % is set by controls: 0 for no effect and ±100 for the full control effect; nearly all actives have a fitted effect of over 65% in size
G9a block: blocks human histone lysine methyltransferase G9a. G9a H3K9 monomethylation, AlphaScreen, 2 h. Potency, µM (titrated, usually from 102 µM), inactives show at the highest dose activity, negative = inhibition, hits mostly inhibitors. 8.8% of 350,000 active. AID 504332; note: potency is the fitted concentration of half-maximal effect; % is set by controls: 0 for no effect and ±100 for the full control effect; nearly all actives have a fitted effect of over 75% in size
Target sequence (Q96KQ7 913-1193 limits assumed): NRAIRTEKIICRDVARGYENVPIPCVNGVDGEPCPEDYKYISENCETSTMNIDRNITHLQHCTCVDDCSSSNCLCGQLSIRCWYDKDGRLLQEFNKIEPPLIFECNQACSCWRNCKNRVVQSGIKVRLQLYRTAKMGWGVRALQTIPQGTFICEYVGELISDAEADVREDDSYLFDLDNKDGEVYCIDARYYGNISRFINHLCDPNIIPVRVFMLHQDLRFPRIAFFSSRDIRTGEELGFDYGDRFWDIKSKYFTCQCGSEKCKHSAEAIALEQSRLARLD
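AlphaScreen detection with an anti-monomethyl H3K9 antibody quantified product after a 2 h room-temperature reaction containing 500 nM biotinylated H3K9 peptide, 20 µM SAM and 20 nM enzyme, which had been preincubated 15 min with compound.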
JMJD2A Tudor: blocks the human JMJD2A Tudor domain | AlphaScreen JMJD2A-Tudor / H3K4me3 peptide binding | Potency, µM (doses to about 114 µM), for the others: at the highest dose activity change, negative = inhibition, actives largely listed as inhibitors | 4.4% of 390,000 active | AID 504339; note: potency is the fitted concentration of half-maximal effect; % is set by controls: 0 for no effect and ±100 for the full control effect; nearly all actives have a fitted effect of over 50% in size
PI5P4K alpha inh: blocks human PI5P4K alpha kinase activity. P48426. 1.2% of 330,000 active. max response, %. PI5P4Kalpha enzyme, ADP-Glo luminescence, 60 min; stronger effect = lower value; active = max response of -50% or lower; inconclusive = between -30% and -50%; inactive = -30% or higher; note: value at the top dose of about 77 µM; % is set by controls: 0 for no effect and ±100 for the full control effect
Target sequence (P48426 whole entry, looked up): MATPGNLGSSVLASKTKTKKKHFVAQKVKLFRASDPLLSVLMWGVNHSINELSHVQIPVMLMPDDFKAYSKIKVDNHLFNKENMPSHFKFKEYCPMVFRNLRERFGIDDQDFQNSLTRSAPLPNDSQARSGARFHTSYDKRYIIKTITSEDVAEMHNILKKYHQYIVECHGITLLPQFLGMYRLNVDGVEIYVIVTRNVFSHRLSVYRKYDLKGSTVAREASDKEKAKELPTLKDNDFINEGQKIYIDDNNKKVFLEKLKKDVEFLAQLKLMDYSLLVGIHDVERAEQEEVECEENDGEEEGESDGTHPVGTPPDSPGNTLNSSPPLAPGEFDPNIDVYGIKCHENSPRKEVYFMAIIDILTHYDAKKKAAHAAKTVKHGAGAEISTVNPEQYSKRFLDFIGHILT
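Controls without substrate or without enzyme flank wells where PI5P4Kalpha converts substrate using 5 microM ATP (final). Incubation lasts 60 minutes at room temperature; ADP formed is read by ADP-Glo luminescence.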
BAZ2B inh: inhibitors of human BAZ2B bromodomain; AlphaScreen BAZ2B-H3K14Ac peptide displacement; Potency, µM (series often up to 114 µM), for the others: at the highest dose activity change, negative = inhibition, usual class: inhibitors; 4.4% of 360,000 active; AID 504333; note: potency is the fitted concentration of half-maximal effect; % is set by controls: 0 for no effect and ±100 for the full control effect; nearly all actives have a fitted effect of over 60% in size
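BAZ2B 50 nM plus b-H3(5-23)K14Ac 50 nM, PBS pH 7.4/0.01% Tween-20, 30 min RT; compound added (max 110 uM), 30 min RT; streptavidin donor/Ni-chelate acceptor beads 10 ug/mL final, 20 min dark; AlphaScreen read.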
Numbers without * were called inactive; u = inconclusive; x = not tested or not shown; [ ] = remark or other dose. Unless noted, calls come from the whole dose curve; as a rule, active = well fitted curve in the direction sought with a large enough effect; inconclusive = small, poorly fitted or top-dose-only effect, or another doubt; inactive = no such curve, though single readings can be large; an effect the other way counts as inactive or inconclusive.

SMILES | HP1b chromo inh | PLK1 PBD inh | G9a block | JMJD2A Tudor | PI5P4K alpha inh | BAZ2B inh
Nc1c(N2CCCC2)cc(Cl)c2nonc12 | -45% | 21µM* | 4.5µM* | u | x | -23%
CC(=O)N1CCc2cc(Br)cc(S(=O)(=O)N3CCN(c4cccc(C)c4)C(C)C3)c21 (stereo not drawn) | -3% | x | u | u | x | u
N#Cc1c(N)nc2c(c1-c1cccc(O)c1)CCCCCC2 | 7% | -1% | 19% | -18% | x | u
COc1ccc(Oc2ncc3ncc(=O)n(C)c3n2)cc1 | x | x | -6%[0.501 µM] | x | x | x
Cc1c(Cl)cccc1NC(=S)NN | 31% | 0% | 3%[59 µM] | -22% | 1 | -12%
O=C1/C(=C\c2ccc(-c3ccccc3[N+](=O)[O-])o2)C(c2ccccc2)=NN1c1ccccc1 | 7.9µM* | 3.4µM* | 4µM* | 5.6µM* | -8 | 6.3µM*
CCOC(=O)c1ccc(NC(=O)c2c(NCc3cccs3)sc3c2CCCCC3)cc1 | -23% | x | 7.9µM* | 56µM* | x | u
COc1ccc(OC)c(C2=Nn3c(nnc3-c3cccc(OC)c3OC)SC2)c1 | x | x | x | -16% | x | x
O=C(c1ccc2c3c(cccc13)CC2)C1CCCN(Cc2ccncc2)C1 (stereo not drawn) | -8% | -11% | u | 56µM* | 2 | u
Cc1cc(O)c(C(c2ccccc2)N2CCN(c3ccc(F)cc3)CC2)c(=O)n1Cc1ccco1 (stereo not drawn) | 26%[57 µM] | x | u | u | x | -28%
CCC1Oc2ccc(C)cc2N(CC(=O)NC2CCCCC2)C1=O (stereo not drawn) | -1% | 2% | 6% | -28% | 4 | 8%
CC(=O)c1ccc(NC(=O)CSc2ccc3nc(-c4ccccc4)cn3n2)cc1 | 31%[57 µM] | x | 9%[59 µM] | -3% | x | -3%
CCCCn1c(=O)[nH]c(=O)c2c1nc(-c1ccncc1)n2CCOC | 31% | -2% | 9%[12.7 µM] | -8% | 1 | 7%
Cc1ccc(NC(=O)CSc2nc(-c3ccco3)nc3cc(=O)[nH]n23)c(Cl)c1 | 26% | -29% | x | u | u | 45µM*
COc1cc(/C=N/NC(=O)NC23CC4CC(CC(C4)C2)C3)ccc1O | 1% | 0% | 56µM* | -33% | 3 | u
O=C(O)CN1C(=O)/C(=C\c2ccccc2OCc2ccc(Cl)cc2)SC1=S | -4% | 30µM* | 2%[2.33 µM] | u | u | u
CSc1ccc(CCNC(=O)CN2C(=O)COc3ccc(S(=O)(=O)N4CCCC4)cc32)cc1 | 18% | x | -33%[59 µM] | -21% | x | u
CCOC(=O)Cc1csc(NC(=O)c2ccc(N3CCOCC3)cc2[N+](=O)[O-])n1 | -11% | 0% | -7%[12.7 µM] | u | -22 | u
OC1CC2CCC(C1)N2CCCN1c2ccccc2Sc2ccc(Cl)cc21 (stereo not drawn) | -4%[57 µM] | 3% | x | u | 3 | x
Cc1oc(-c2ccccc2F)nc1CSCC(=O)NC1CC1 | 3% | 27µM* | 18% | u | -6 | 0%
Cc1ccc(N2CCN(S(=O)(=O)c3ccc4c(c3)CC(=O)N4)CC2)cc1 | x | x | x | -28%[229 µM] | x | x
COC(=O)CN1C(=O)[C@@H]2[C@H](C1=O)[C@@H]1CC(C(=O)OC)=C[C@@H](C(=O)OC)C3C1=C(C(=O)[C@@]3(C)NC(=O)c1ccccc1)[C@@H]2C (stereo partly drawn) | 21% | x | x | -7% | x | x
COCCSc1ccccc1C(=O)Nc1nnc(COC)s1 | -17% | 27µM* | u | -27% | x | -9%
COc1cc(C(=S)N2CCOCC2)cc(OC)c1OC | -31% | 27µM* | 40µM* | 1% | 2 | -1%
c1ccc(-c2nc(-c3ccccn3)no2)cc1 | 11% | -10% | -1%[59 µM] | -8% | x | 7%
SMILES | HP1b chromo inh | PLK1 PBD inh | G9a block | JMJD2A Tudor | PI5P4K alpha inh | BAZ2B inh
Cc1ccc(-c2csc(=Nc3ccccc3)n2Cc2ccc3c(c2)OCO3)cc1C | -7% | x | 14µM* | u | x | 100µM*
CC(C)(C)c1ccc(/C=N/Nc2ccc(C(=O)O)cc2)cc1 | -10% | u | 1.8µM* | u | 2 | -38%
CCN(CC)c1ccc(NC(=O)C2CCN(S(=O)(=O)c3ccc4c(c3)oc(=O)n4C)CC2)c(C)c1 | 13% | x | u | -28% | x | -11%
CCOC(=O)c1[nH]c(C)c(C(=O)N(CC)CC)c1C | 28% | -18% | 79µM* | -27% | -8 | 3%
Cc1cccc(C(=O)Nc2ccc(S(=O)(=O)N3CCC(c4nc5ccccc5s4)CC3)cc2)c1 | 40% | x | -6%[59 µM] | -12% | x | -2%
O=C1CCN(C(=O)Nc2cccc(Cl)c2)N1 | 2% | -10% | 10µM* | 20µM* | -1 | -11%
CCOc1ccc(CN2CCc3nc(N4CCN(c5ccccn5)CC4)ncc3C2)cc1OC | 17% | x | u | 89µM* | x | 79µM*
COc1ccc(CNC(=O)[C@@H](NC(=O)C2CCN(C(=O)[C@@H](N)Cc3ccccc3)CC2)C(C)C)cc1 | 48% | 2% | 7% | -11% | 8 | -8%[57.1 µM]
Cc1ccccc1-n1c(SCC(=O)NC2CCS(=O)(=O)C2)nc2ccccc2c1=O (stereo not drawn) | 20% | -2% | 50µM* | -8% | 15 | 7%
CCNC(=O)C1(C)CCCN1C(=O)c1c(F)cccc1F (stereo not drawn) | x | -3% | x | x | -3 | x
O=C(Nc1ccc(OC(F)(F)F)cc1)C(NS(=O)(=O)c1cccc2nsnc12)c1ccccc1 (stereo not drawn) | 11% | x | -14%[59 µM] | u | x | x
CCCc1n[nH]c(=S)n1Cc1ccco1 | 30% | -21% | u | 5µM* | -1 | 6%
Cc1ccccc1NC(=S)NCc1ccc2[nH]c3c(c2c1)CCCC3 | u | -24% | 40µM* | 40µM* | 0 | 40µM*
O=C(c1cccnc1)N1CCN(Cc2cccc(Br)c2)CC1 | 50µM* | 0% | 13µM* | 3.5µM* | x | 19%
c1ccc(C2=Nc3ccccc3NC(c3ccccc3)C2)cc1 (stereo not drawn) | 21% | -10% | 35µM* | 0% | x | 10%
CSc1ccc(S(=O)(=O)Nc2ccc(S(=O)(=O)Nc3ccc(C)cc3)cc2)cc1 | 0% | -9% | -33%[59 µM] | u | x | -31%
O=C(NCCc1ccccc1)c1cc2sccc2n1Cc1ccccc1 | -7% | u | 3% | u | -3 | 89µM*
NC1=NC(=O)/C(=C/c2ccc(-c3ccc(S(N)(=O)=O)cc3)o2)S1 | 106% | 5% | u | u | -12 | -35%

Screens: PubChem BioAssay, National Center for Advancing Translational Sciences (NCATS)
